One may read the AC50 as the midpoint of the concentration-response curve, whichever way the signal moves.

The values below come from PubChem BioAssay (EPA / NIEHS).

A short description of assay [1]: ATG_M_32_CIS: Attagene CIS-FACTORIAL HepG2 Assay for M32 Transcription Factor (Internal Marker) (AID 2282949).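 Note: background control marker of the multiplexed CIS panel rather than a real target.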 As to conditions: HepG2 Attagene cis-factorial M32 reporter, mRNA; actives raise or lower the signal. The method, boiled down:
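Using DMSO as baseline, bidirectional curve fits were applied to reporter mRNA signals. These came from transiently transfected HepG2 cells exposed for 24 h, with RNA analysed by RT-PCR, FAM primer extension, HpaI digestion and CE.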

Assay [2] in a line: ATG_M_06_CIS: Attagene CIS-FACTORIAL HepG2 Assay for M06 Transcription Factor (Internal Marker) (AID 2282950). As to conditions: HepG2 Attagene CIS-FACTORIAL M06 internal marker reporter; actives raise or lower the signal. In a few lines: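 Serves as a background control readout. Transfected HepG2 exposed to compounds for 24 h, then reporter transcripts quantified by fluorescent RT-PCR and capillary electrophoresis. Both directions fitted against DMSO baseline.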

Assay [3] deals with Hypoxia-inducible factor 1-alpha (Homo sapiens) (UniProt Q16665). Put plainly: ATG_HIF1a_CIS: Attagene CIS-FACTORIAL HepG2 Assay for human Hypoxia Inducible Factor 1 (HIF1A) (AID 2282951). As to conditions: HepG2 Attagene cis-factorial HIF1a reporter transcription; actives raise or lower the signal. The method, boiled down:
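Measures endogenous transcription-factor activity through cis-regulated reporter mRNA in HepG2. Cells dosed 24 h; transcripts quantified by RT-PCR with 6-FAM-labelled products separated by capillary electrophoresis; DMSO serves as negative control.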

The target in assay [4] is Hepatocyte nuclear factor 6 (Homo sapiens) (UniProt Q9UBC0). The assay is described as follows: ATG_HNF6_CIS: Attagene CIS-FACTORIAL HepG2 Assay for human Hepatocyte Nuclear Factor 6 (HNF6) (AID 2282952). As to conditions: HepG2 Attagene cis-factorial HNF6 reporter transcription; actives raise or lower the signal. The method, boiled down: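 Endogenous transcription factor activity in human HepG2 liver cells was captured through cis-regulated reporter constructs. After 24 h treatment, reporter mRNA was measured by RT-PCR with capillary electrophoresis, and activity was fitted in both directions relative to DMSO.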
Chain of Hepatocyte nuclear factor 6 (Homo sapiens) (Q9UBC0 whole entry, looked up): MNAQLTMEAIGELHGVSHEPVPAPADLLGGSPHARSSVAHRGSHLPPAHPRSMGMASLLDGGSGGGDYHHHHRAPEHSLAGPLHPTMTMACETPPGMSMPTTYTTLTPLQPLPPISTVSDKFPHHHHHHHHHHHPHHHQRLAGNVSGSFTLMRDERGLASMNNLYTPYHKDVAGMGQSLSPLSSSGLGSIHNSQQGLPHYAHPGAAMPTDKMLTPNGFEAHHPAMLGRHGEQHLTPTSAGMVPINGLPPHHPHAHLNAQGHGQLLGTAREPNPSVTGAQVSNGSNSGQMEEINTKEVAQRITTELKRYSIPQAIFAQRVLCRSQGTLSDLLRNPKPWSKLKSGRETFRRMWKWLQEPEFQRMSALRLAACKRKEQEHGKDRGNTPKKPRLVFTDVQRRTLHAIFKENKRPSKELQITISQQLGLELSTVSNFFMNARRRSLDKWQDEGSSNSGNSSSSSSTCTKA

In assay [5] the target is Heat shock factor protein 1 (Homo sapiens) (UniProt Q00613). Put plainly: ATG_HSE_CIS: Attagene CIS-FACTORIAL HepG2 Assay for human Heat Shock Transcription Factor 1 (HSE) (AID 2282953). As to conditions: HepG2 HSE cis-reporter, Attagene RNA transcription; actives raise or lower the signal. In a few lines:
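Endogenous transcription factor activity in transiently transfected HepG2, read as reporter mRNA by RT-PCR with fluorescent capillary electrophoresis after 24 h. Gain or loss of signal fitted versus DMSO baseline.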

Assay [6] in a line: ATG_MRE_CIS: Attagene CIS-FACTORIAL HepG2 Assay for human Metal Responsive Element (MRE) (AID 2282954). As to conditions: HepG2 MRE cis-reporter transcription, Attagene multiplex; actives raise or lower the signal. The method, boiled down:
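RT-PCR/capillary electrophoresis readout of reporter mRNA, 24 h post-dosing, in HepG2 cells transfected with multiplexed cis-regulated reporter constructs. Gain or loss of signal fitted bidirectionally against DMSO baseline.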

The nature of assay [7]: ATG_PXRE_CIS: Attagene CIS-FACTORIAL HepG2 Assay for human Pregnane X Receptor Element (PXRE) (AID 2282957). As to conditions: HepG2 Attagene CIS-FACTORIAL PXRE reporter, mRNA; actives raise or lower the signal. The method, boiled down:
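Endogenous transcription factor activity in HepG2 was gauged through induction of reporter mRNA driven by a cis-regulating promoter element, sampled 24 h post-treatment. Activity was fitted in both directions against DMSO negative control.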

Assay [8] can be described thus: ATG_PPRE_CIS: Attagene CIS-FACTORIAL HepG2 Assay for human Peroxisome Proliferator-activated Response Element (PPRE) (AID 2282958). As to conditions: HepG2 PPRE cis-element reporter, Attagene transcription factor profiling; actives raise or lower the signal. In a few lines: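 Cells are first transfected transiently with the multiplexed reporter library, then dosed for 24 h. Total RNA is reverse-transcribed, amplified, fluorescently end-labeled and HpaI-cut before capillary electrophoresis; activity is fitted bidirectionally against DMSO controls.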

The nature of assay [9]: ATG_RORE_CIS: Attagene CIS-FACTORIAL HepG2 Assay for human RAR-related Orphan Receptor Element (RORE) (AID 2282959). As to conditions: HepG2 Attagene cis-factorial RORE reporter, mRNA; actives raise or lower the signal. The method, boiled down: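 Cells were HepG2 carrying transfected cis-regulated reporter constructs, dosed for 24 hours. Total RNA was reverse-transcribed and reporter cDNA amplified, fluorescently labeled and sized by capillary electrophoresis. Activity was fitted bidirectionally relative to DMSO.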

Assay [10] can be described thus: ATG_Sox_CIS: Attagene CIS-FACTORIAL HepG2 Assay for human SRY-box transcription factor (SOX) (AID 2282960). As to conditions: HepG2 Attagene cis-factorial SOX reporter, mRNA; actives raise or lower the signal. In a few lines: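 Transient MRTU transfection of HepG2; 24 h compound incubation; TriZol RNA, oligo(dT) RT, PCR, 6-FAM primer extension, HpaI cut, CE. Bidirectional fit, DMSO = baseline.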

The target of assay [11] is Transcription factor Sp1 (Homo sapiens) (UniProt P08047). Put plainly: ATG_Sp1_CIS: Attagene CIS-FACTORIAL HepG2 Assay for human Specificity Protein 1 (Sp1) (AID 2282961). As to conditions: HepG2 Sp1 cis-reporter transcription, actives raise or lower the signal. In a few lines:
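Endogenous Sp1 activity was gauged in human liver HepG2 cells bearing transfected reporter units under a cis-regulating promoter. After 24 h dosing, reporter mRNA was quantified by RT-PCR with capillary electrophoresis, and activity fitted bidirectionally versus DMSO.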

A short description of assay [12]: ATG_SREBP_CIS: Attagene CIS-FACTORIAL HepG2 Assay for human Sterol Regulatory Element Binding (SREBP) (AID 2282962). As to conditions: HepG2 Attagene cis-factorial SREBP reporter, mRNA; actives raise or lower the signal. In a few lines:
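Endogenous SREBP activity read as cis-element-driven reporter transcript in transiently transfected HepG2, 24 h post-dosing; quantified via RT-PCR plus capillary electrophoresis of fluorescent fragments. Gain or loss of signal fitted relative to DMSO baseline.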

Assay [13] has as its target Signal transducer and activator of transcription 3 (Homo sapiens) (UniProt P40763). Put plainly: ATG_STAT3_CIS: Attagene CIS-FACTORIAL HepG2 Assay for human Signal Transducer and Activator of Transcription 3 (STAT3) (AID 2282963). As to conditions: HepG2, Attagene cis-factorial STAT3 reporter transcription; actives raise or lower the signal. The method, boiled down: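 Readout: fluorescent reporter mRNA fragments resolved by capillary electrophoresis. Setup: HepG2 transfected with MRTUs reporting endogenous transcription-factor activity, dosed 24 h. Gain or loss of signal fitted bidirectionally against DMSO control.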

Assay [14] can be described thus: ATG_TA_CIS: Attagene CIS-FACTORIAL HepG2 Assay for human TA Basal Promoter (AID 2282964). As to conditions: HepG2 Attagene CIS-factorial TA basal promoter reporter; actives raise or lower the signal. The method, boiled down: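 Background-control readout: TA basal promoter reporter mRNA, fitted in both directions relative to DMSO. Measured by RT-PCR and capillary electrophoresis 24 hours after treating HepG2 human liver cells transiently carrying multiplexed cis-regulated reporter constructs.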

Assay [15] can be described thus: ATG_TCF_b_cat_CIS: Attagene CIS-FACTORIAL HepG2 Assay for human T-Cell-Factor with beta-catenin (TCF/b-cat) (AID 2282965). As to conditions: HepG2 TCF/beta-catenin cis-reporter transcription, actives raise or lower the signal. The method, boiled down:
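Cells of the HepG2 line carry transiently transfected reporter units whose promoters respond to endogenous factors. Twenty-four hours post-dosing, reporter mRNA induction is measured by fluorescent RT-PCR and capillary electrophoresis, with DMSO as baseline.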

Assay [16] can be described thus: ATG_TAL_CIS: Attagene CIS-FACTORIAL HepG2 Assay for human TAL Basal Promoter (AID 2282966).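 Note: background control endpoint measuring basal TAL promoter reporter mRNA not a specific factor.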 As to conditions: HepG2 Attagene cis-factorial TAL promoter reporter; actives raise or lower the signal. In a few lines: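 Endogenous transcription-factor activity is sensed in HepG2 cells through transfected cis-promoter reporter constructs. After 24 h dosing, reporter transcripts are quantified by RT-PCR and capillary electrophoresis. Gain or loss of signal is fitted relative to DMSO.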

Assay [17] is described as follows: ATG_TGFb_CIS: Attagene CIS-FACTORIAL HepG2 Assay for human Transforming Growth Factor (TGF) (AID 2282967). As to conditions: HepG2 Attagene CIS TGFb reporter, mRNA transcription; actives raise or lower the signal. The method, boiled down: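 Endogenous TGFB1-linked transcription factor activity read as reporter mRNA via RT-PCR and capillary electrophoresis, 24 h after dosing transiently transfected HepG2 cells. Gain or loss of signal fitted relative to DMSO.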

Assay [18] is described as follows: ATG_VDRE_CIS: Attagene CIS-FACTORIAL HepG2 Assay for human Vitamin D Receptor Element (VDRE) (AID 2282968). As to conditions: HepG2 VDRE cis-reporter transcription, actives raise or lower the signal. In a few lines: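 Transient MRTU transfection of HepG2, 24 h compound exposure. Readout: reporter transcripts via RT-PCR and capillary electrophoresis, fluorescence. Bidirectional fit vs DMSO.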

A short description of assay [19]: ATG_PBREM_CIS: Attagene CIS-FACTORIAL HepG2 Assay for human Phenobarbital-responsive Enhancer Module (PBREM) (AID 2282955). As to conditions: HepG2 PBREM cis-reporter, Attagene multiplexed transcription; actives raise or lower the signal. In a few lines:
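Fluorescence of labelled reporter cDNA fragments, resolved by capillary electrophoresis, gives mRNA induction in transfected HepG2 cells treated for 24 h; DMSO serves as negative control and baseline.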

The target of assay [20] is Paired box protein Pax-6 (Homo sapiens) (UniProt P26367). Put plainly: ATG_Pax6_CIS: Attagene CIS-FACTORIAL HepG2 Assay for human Paired Box 6 (PAX6) (AID 2282956). As to conditions: HepG2 CIS-FACTORIAL PAX6 reporter transcription, RNA readout; actives raise or lower the signal. In a few lines: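 Read-out is reporter transcript level, measured by RT-PCR with fluorescent primer extension and capillary electrophoresis after 24 h dosing of transfected HepG2 cells. Activity in either direction fitted relative to DMSO control.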
Chain of Paired box protein Pax-6 (Homo sapiens) (P26367 whole entry, looked up): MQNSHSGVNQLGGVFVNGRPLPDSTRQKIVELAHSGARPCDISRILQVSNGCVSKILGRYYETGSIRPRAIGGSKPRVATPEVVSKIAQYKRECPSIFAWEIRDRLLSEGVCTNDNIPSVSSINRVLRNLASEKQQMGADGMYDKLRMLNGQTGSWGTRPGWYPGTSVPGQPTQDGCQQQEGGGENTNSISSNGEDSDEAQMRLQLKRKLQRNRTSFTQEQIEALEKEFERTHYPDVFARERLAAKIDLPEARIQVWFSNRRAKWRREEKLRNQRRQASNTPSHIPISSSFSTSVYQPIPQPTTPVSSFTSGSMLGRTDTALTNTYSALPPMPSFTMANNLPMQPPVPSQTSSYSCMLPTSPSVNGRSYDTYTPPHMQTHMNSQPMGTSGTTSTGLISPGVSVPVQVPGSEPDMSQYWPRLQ

The structures appear in SMILES notation. Calls of active or inactive are those of the source. Rule for the calls: active = hit-call score of the fitted dose curve at least 0.9, where 1 is the maximum; inactive = score below 0.9.

Chain of Transcription factor Sp1 (Homo sapiens) (P08047 whole entry, looked up): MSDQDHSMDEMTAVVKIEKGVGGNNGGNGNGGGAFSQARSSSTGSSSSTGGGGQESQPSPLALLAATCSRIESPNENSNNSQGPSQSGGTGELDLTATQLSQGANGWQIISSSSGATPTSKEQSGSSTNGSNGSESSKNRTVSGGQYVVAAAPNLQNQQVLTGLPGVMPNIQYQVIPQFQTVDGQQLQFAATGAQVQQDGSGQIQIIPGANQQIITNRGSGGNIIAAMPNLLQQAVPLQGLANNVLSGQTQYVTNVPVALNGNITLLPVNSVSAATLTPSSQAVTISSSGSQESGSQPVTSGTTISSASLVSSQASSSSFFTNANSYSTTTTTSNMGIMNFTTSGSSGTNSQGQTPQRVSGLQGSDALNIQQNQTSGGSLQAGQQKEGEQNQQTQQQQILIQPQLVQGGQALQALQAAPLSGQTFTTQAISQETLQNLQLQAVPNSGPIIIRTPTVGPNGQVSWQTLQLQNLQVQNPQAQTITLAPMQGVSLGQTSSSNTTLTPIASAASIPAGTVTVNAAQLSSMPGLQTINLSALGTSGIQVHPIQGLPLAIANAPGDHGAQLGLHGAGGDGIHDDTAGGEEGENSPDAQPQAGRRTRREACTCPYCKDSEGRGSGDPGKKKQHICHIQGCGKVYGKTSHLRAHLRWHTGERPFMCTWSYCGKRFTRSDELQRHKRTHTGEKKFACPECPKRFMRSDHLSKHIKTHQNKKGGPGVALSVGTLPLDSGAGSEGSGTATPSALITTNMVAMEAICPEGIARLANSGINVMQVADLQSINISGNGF
Chain of Hypoxia-inducible factor 1-alpha (Homo sapiens) (Q16665 whole entry, looked up): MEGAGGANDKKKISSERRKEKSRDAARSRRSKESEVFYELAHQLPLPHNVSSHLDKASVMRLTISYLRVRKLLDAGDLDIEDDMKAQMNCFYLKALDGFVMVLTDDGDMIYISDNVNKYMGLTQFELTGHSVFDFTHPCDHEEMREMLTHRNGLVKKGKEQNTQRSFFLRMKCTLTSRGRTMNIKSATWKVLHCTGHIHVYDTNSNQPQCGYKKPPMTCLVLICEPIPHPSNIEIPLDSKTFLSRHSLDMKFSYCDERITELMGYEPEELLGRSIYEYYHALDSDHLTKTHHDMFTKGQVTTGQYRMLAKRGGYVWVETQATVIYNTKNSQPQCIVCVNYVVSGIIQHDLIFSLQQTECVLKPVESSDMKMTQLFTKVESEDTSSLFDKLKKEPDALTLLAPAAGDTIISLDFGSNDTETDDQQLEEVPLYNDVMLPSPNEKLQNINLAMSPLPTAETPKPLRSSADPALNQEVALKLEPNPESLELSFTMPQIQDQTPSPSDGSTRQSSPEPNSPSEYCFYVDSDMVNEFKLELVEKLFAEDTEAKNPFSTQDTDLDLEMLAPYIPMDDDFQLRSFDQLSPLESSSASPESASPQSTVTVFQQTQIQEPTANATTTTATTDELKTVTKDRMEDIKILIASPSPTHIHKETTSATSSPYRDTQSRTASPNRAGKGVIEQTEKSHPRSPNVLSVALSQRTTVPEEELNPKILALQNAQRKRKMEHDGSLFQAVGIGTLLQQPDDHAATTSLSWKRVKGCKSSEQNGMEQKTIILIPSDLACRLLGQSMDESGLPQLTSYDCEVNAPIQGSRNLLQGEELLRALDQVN
Chain of Signal transducer and activator of transcription 3 (Homo sapiens) (P40763 whole entry, looked up, the tested form may be a part): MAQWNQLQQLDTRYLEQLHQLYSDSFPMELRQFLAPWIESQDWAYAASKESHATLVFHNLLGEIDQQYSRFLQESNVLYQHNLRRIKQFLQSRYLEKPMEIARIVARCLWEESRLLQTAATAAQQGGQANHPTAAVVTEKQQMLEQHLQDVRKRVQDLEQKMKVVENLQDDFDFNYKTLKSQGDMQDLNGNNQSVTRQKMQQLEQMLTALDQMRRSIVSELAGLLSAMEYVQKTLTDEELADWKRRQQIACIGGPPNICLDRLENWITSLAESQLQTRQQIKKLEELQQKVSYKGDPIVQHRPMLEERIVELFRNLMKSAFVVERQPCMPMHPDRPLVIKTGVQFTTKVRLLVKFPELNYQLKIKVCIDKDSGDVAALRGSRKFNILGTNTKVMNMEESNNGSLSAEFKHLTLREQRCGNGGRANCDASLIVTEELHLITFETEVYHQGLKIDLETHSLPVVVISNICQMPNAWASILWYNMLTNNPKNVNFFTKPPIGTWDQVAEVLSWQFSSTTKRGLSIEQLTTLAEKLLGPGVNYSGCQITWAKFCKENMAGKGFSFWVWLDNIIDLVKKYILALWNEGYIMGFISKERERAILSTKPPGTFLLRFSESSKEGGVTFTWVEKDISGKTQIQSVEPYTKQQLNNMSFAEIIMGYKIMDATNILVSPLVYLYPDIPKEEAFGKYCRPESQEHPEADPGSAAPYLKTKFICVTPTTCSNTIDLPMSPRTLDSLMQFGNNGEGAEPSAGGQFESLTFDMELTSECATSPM
Chain of Heat shock factor protein 1 (Homo sapiens) (Q00613 whole entry, looked up): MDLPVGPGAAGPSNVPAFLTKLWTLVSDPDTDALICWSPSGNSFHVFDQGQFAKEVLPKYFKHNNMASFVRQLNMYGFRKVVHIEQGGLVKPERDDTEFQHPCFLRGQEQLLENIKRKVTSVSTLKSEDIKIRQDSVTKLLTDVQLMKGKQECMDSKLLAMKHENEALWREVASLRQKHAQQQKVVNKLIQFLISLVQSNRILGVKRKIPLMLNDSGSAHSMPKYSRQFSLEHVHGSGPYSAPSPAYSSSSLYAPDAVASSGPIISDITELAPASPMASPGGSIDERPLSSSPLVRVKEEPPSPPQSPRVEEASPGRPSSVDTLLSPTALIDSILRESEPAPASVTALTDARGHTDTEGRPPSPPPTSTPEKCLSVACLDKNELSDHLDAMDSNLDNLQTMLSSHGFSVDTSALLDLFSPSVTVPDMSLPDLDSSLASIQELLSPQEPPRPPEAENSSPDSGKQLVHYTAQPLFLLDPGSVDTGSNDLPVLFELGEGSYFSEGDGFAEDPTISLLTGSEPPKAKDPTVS

With `CCCCCCCCCCBr`, the outcome in assay [1], in assay [2], in [3], in [4], in assay [5] and in assay [6] was inactive. For the same molecule, the molecule was classed as inactive in assay [8], in [9], in [10], in assay [11], in assay [12] and in assay [13]. The call in assay [14], in assay [15], in assay [16], in assay [17] and in assay [18] was inactive. The half-maximal activity concentration (AC50) in [7] is 27.7 µM (active).

With `CCCCCCCCCCCCc1cccc(S(=O)(=O)O)c1`, the molecule was classed as inactive in assay [1], in assay [2], in assay [3], in [4], in assay [6] and in assay [19]. For the same molecule, the call in assay [20], in assay [10], in [11], in assay [12], in assay [13] and in assay [14] was inactive. The call in assay [15], in assay [16] and in [17] was inactive.

Regarding `COc1ccc([N+](=O)[O-])cc1O`, the molecule was classed as inactive in [1], in [2], in assay [3], in assay [4], in [5] and in assay [6]. In addition, the call in assay [7], in assay [8], in assay [9], in assay [11], in [12] and in assay [13] was inactive. For the same molecule, the molecule was called inactive in assay [14], in assay [15], in assay [16], in [17] and in assay [18].

Consider `CS(=O)(=O)c1ccc(C(=O)C2C(=O)CCCC2=O)c(Cl)c1COCC(F)(F)F`, for which the result in assay [1], in assay [2], in assay [3], in [4], in assay [6] and in assay [19] was inactive. Further, the result in [8], in assay [9], in [11], in [12], in [13] and in [14] was inactive. In addition, the result in [15], in assay [16], in [17] and in assay [18] was inactive. Moreover, the AC50 in [7] was 26.4 µM (active).
